The text below walks through data of PubChem BioAssay (NCI).

Structures are written as SMILES. Compounds without any hit were thinned out: in the full panel of roughly 83,000, 20% have a hit.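 Cell lines were cultured in 96-well plates, exposed to a single compound concentration, and assessed for percent growth 48 hours later.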 Unmarked numbers belong to inactive results. Activity calls are given as the source filed them. How the source made its calls: active means growth percent below 10; inactive means the rest.

Holding throughout (experiment): NCI-60 one-dose screen, 48 h (100 = growth as untreated, 0 = no growth, -100 = all killed)
Holding throughout (conditions): 10 µM unless noted

For assay [1], the system named is T-47D breast.
Assay [2] relates to BT-549 breast.
The subject of assay [3] is MDA-MB-435 melanoma.
Assay [4] concerns SW-620 colon.
For assay [5], the system named is MCF7 breast.
In assay [6] the test system is HCT-116 colon.
In assay [7] the test system is HCC-2998 colon.
Assay [8] deals with KM12 colon.

Regarding `ClCC1(Cn2cnc3c(Cl)nc(Cl)nc32)COC1`, the growth in assay [1] was 72%; in assay [2], 108%; in assay [3], 87.6%; in assay [4], 66.3%; in assay [5], 76.1%; in assay [6], 13.7%. In addition, the growth in assay [7] was -6.15% (active); in assay [8], 97.5%.
`COc1cc2nc(-c3ccc(C(F)(F)F)cc3)cc(OCCCN3CCC(O)CC3)c2cc1OC`: the growth is 24.7% in assay [1]; 26.5% in assay [2]; -29% (active) in assay [3]; 15.9% in assay [4]; 37.3% in assay [5]; 15% in assay [6]. The growth was 52.5% in assay [7] and 26.5% in assay [8].
Regarding `CC(Oc1ccc(C(=O)NS(=O)(=O)C(C)(C)C)cc1C(F)(F)F)c1ccc(Oc2ccccc2)cn1` (centres undefined), the growth in assay [1] was 60.5%; in assay [2] it was 67.2%; in assay [3] it was -4.12% (active); in assay [4], 58.4%; in assay [5] it was 38.9%; in assay [6] it was 60.1%. For the same compound, the growth was 86.9% in assay [7] and 52.7% in assay [8].
As to `CCNC(=O)c1[nH]cc(-c2ccc(OC)cc2)c1-c1cc(OC)c(OC)c(OC)c1`, the growth in assay [1] was 27.7%; in assay [2], 72.5%; in assay [3], -4.43% (active); in assay [4] it was 31.4%; in assay [5], 24.4%; in assay [6], 15.3%. Moreover, the figures for the growth in assay [7] and in assay [8] were 89.2% and 22.1%, respectively.
As for `O=C1NC(=O)C(=Cc2cn(Cc3ccccn3)c3ccccc23)C(=O)N1`, the growth in assay [1] is 100%; in assay [2], 98.8%; in assay [3], 101%; in assay [4] it was 105%; in assay [5], 87.6%; in assay [6], 100%. Further, the growth was 105% in assay [7] and 106% in assay [8].
Take `CCCCCCCCOc1ccc(/C=N/Nc2cc(C)nc3ccc(Cl)cc23)cc1`: the growth in assay [1] is 56%; in assay [2], 111%; in assay [3], -19.8% (active); in assay [4] it was -70.4% (active); in assay [5], -69.7% (active); in assay [6] it was -69.9% (active). Also, the growth in assay [7] was -58.6% (active); in assay [8], -72.9% (active).
In the case of `Nc1nnc2cc(Cl)ccc2n1`, the growth in assay [1] is 93.1%; in assay [2] it was 114%; in assay [3], 106%; in assay [4], 96.5%; in assay [5] it was 88.7%; in assay [6], 101%. The values for the growth in assay [7] and in assay [8] were 110% and 97%, respectively.
Regarding `COc1ccc(-c2nc(SCCC(C)C)nc(N/N=C(/C)c3ccc(C)cc3)c2C#N)cc1`, the growth in assay [1] was 87.1%; in assay [2], 91%; in assay [3], 103%; in assay [4] it was 95.2%; in assay [5], 91.4%; in assay [6], 93.2%. The values for the growth in assay [7] and in assay [8] were 99% and 93.5%, respectively.
Consider `Nc1nc(N)nc(NCc2ccccc2)n1`, for which the growth was 98.2% in assay [1]; 106% in assay [2]; 112% in assay [3]; 112% in assay [4]; 95.8% in assay [5]; 106% in assay [6]. The growth was 94.7% in assay [7] and 104% in assay [8].
Turning to `C(=N\Nc1ncc(-c2cc3cc4c(cc3o2)OCO4)s1)/c1c[nH]c2ccccc12`, the growth was -3.93% (active) in assay [1]; -56.9% (active) in assay [2]; -31.6% (active) in assay [3]; -33.9% (active) in assay [4]; -0.831% (active) in assay [5]; -1.24% (active) in assay [6]. Further, the growth in assay [7] is -3.45% (active); in assay [8], -29.8% (active).
As for `O=C(Nc1ccc(Nc2ncccn2)cc1)NC1C=c2ccccc2=CC1` (centres undefined), the growth is 100% in assay [1]; 102% in assay [2]; 113% in assay [3]; 106% in assay [4]; 97.9% in assay [5]; 111% in assay [6]. The growth in assay [7] is 106%; in assay [8] it was 108%.
With `CC1=CC[C@@H]2CC[C@]3(C)[C@H](CC[C@@H]4[C@@]5(C)CCCNC(C)(C)[C@@H]5CC[C@]43C)[C@H]2[C@@H]1C`, the growth is 65% in assay [1]; 97.1% in assay [2]; -17.3% (active) in assay [3]; -66.3% (active) in assay [4]; -28.2% (active) in assay [5]; -32.1% (active) in assay [6]. Further, the values for the growth in assay [7] and in assay [8] were -51.5% (active) and -53% (active), respectively.
Take `CCN(CC)CCSCCCNc1c(C)cnc2cc(Cl)ccc12`: the growth in assay [1] was 96.5%; in assay [2] it was 85.6%; in assay [3], 85.1%; in assay [4], 88.3%; in assay [5] it was 79.4%; in assay [6], 52.9%. Moreover, the growth is 91% in assay [7] and 91.6% in assay [8].
Regarding `CSc1nnc2c(=O)n(C)c(=O)n(C)c2n1`, the growth in assay [1] was 97.5%; in assay [2], 96.4%; in assay [3], 95.2%; in assay [4], 96.1%; in assay [5], 97.8%; in assay [6], 106%. The values for the growth in assay [7] and in assay [8] were 105% and 93.6%, respectively.
As for `O=C1CCCN1c1cccc2cccnc12`, the growth in assay [1] is 97.5%; in assay [2], 109%; in assay [3], 100%; in assay [4], 101%; in assay [5], 93.3%; in assay [6], 102%. Besides, the growth in assay [7] was 86.7%; in assay [8] it was 102%.
On to `Cc1cc(C)n(Nc2nc3ccccc3[nH]c2=O)c(=O)c1C#N`, for which the growth in assay [1] is 86%; in assay [2], 106%; in assay [3], 103%; in assay [4] it was 98.5%; in assay [5] it was 82.6%; in assay [6] it was 96.1%. In addition, the figures for the growth in assay [7] and in assay [8] were 103% and 92.9%, respectively.
`CC(=O)O[C@H]1CC[C@@]2(C)[C@@H](CC[C@@H]3[C@@H]2CC[C@@]2(C)[C@H]3CC[C@]2(O)C(C)=O)C1`: the growth in assay [1] was 103%; in assay [2] it was 92.5%; in assay [3], 104%; in assay [4], 104%; in assay [5] it was 105%; in assay [6] it was 99.1%. For the same compound, the values for the growth in assay [7] and in assay [8] were 96.5% and 107%, respectively.
With `COC(=O)CCCCCCCCC1(C)C=CC(C(C)O)=CC1` (centres undefined), the growth was 99.9% in assay [1]; 108% in assay [2]; 112% in assay [3]; 91.2% in assay [4]; 101% in assay [5]; 99.7% in assay [6]. For the same compound, the figures for the growth in assay [7] and in assay [8] were 98.7% and 99.8%, respectively.
With `COc1nc(N)nc(-n2c(-c3ccc(C)cc3)nc3ccccc32)c1NCc1ccc(C)cc1`, the growth in assay [1] was 79%; in assay [2], 101%; in assay [3] it was 102%; in assay [4] it was 98.1%; in assay [5], 91.8%; in assay [6], 84.5%. Besides, the growth was 103% in assay [7] and 89.6% in assay [8].
Turning to `Cc1cc(NC(=O)c2cnc(N3CCN(CCOCCOCCOCCOCCC(=O)N[C@H](C(=O)N4C[C@H](O)C[C@H]4C(=O)N[C@@H](C)c4ccc(-c5scnc5C)cc4)C(C)(C)C)CC3)cn2)c2ncccc2c1`, the growth is 20.2% in assay [1]; -37.3% (active) in assay [2]; -68.3% (active) in assay [3]; -39.9% (active) in assay [4]; 4.01% (active) in assay [5]; -60.3% (active) in assay [6]. Also, the growth in assay [7] is -80.6% (active); in assay [8], -64.6% (active).
On to `Cc1ccc(/C=C/C(=O)c2ccc(N)cc2)c(C)c1`, for which the growth in assay [1] was 101%; in assay [2] it was 89.6%; in assay [3], 77%; in assay [4], -69.1% (active); in assay [5], 35%; in assay [6], 35.8%. Besides, the growth is 106% in assay [7] and 63.3% in assay [8].
As to `Cc1ccc(C(=O)Nc2ccccc2C(=O)N/N=C(\c2ccccc2)c2ccccn2)cc1`, the growth in assay [1] was 13.4%; in assay [2], 13.5%; in assay [3] it was 28%; in assay [4] it was 37.3%; in assay [5] it was 11.9%; in assay [6], 17.9%. Further, the growth in assay [7] is 29.7%; in assay [8], 26%.
On to `O=C(NNc1nc(Cl)nc(N2CCN(C(c3ccccc3)c3ccccc3)CC2)n1)c1ccccc1`, for which the growth in assay [1] was 54.8%; in assay [2], 7.6% (active); in assay [3] it was 58.7%; in assay [4], -40.7% (active); in assay [5] it was 82.5%; in assay [6], -23.9% (active). In addition, the growth in assay [7] was -24.5% (active); in assay [8], 76.9%.
On to `COc1ccc(NS(=O)(=O)c2ccc(C)cc2)c([N+](=O)[O-])c1`, for which the growth in assay [1] is 93.5%; in assay [2], 104%; in assay [3], 111%; in assay [4] it was 103%; in assay [5], 99.7%; in assay [6], 106%. Besides, the figures for the growth in assay [7] and in assay [8] were 99.6% and 104%, respectively.
Consider `Nc1nc(SN=Nc2ccc(S(N)(=O)=O)cc2)c2[nH]cnc2n1`, for which the growth in assay [1] was 23.8%; in assay [2], 36%; in assay [3] it was 7.71% (active); in assay [4], 19.2%; in assay [5], 7.59% (active); in assay [6], 12.3%. The growth in assay [7] is 5.53% (active); in assay [8], 5.31% (active).
In the case of `COc1ccc(-c2cnc(N)nc2-c2ccc(OC)cc2O)cc1`, the growth in assay [1] is 93.7%; in assay [2] it was 115%; in assay [3], 101%; in assay [4], 95.7%; in assay [5], 95.4%; in assay [6] it was 80.4%. For the same compound, the growth was 103% in assay [7] and 45.5% in assay [8].
Take `COc1ccc(-n2cc(-c3cc(OC)c(OC)c(OC)c3)n(C(C)=O)c2=O)cc1`: the growth in assay [1] was 77.2%; in assay [2], 100%; in assay [3], 84.3%; in assay [4], 98.1%; in assay [5], 71.5%; in assay [6], 94%. Further, the growth in assay [7] is 108%; in assay [8], 85%.
Turning to `CCN(CC)CCCC(C)Nc1cc(-c2cccc(OC(F)(F)F)c2)nc2ccc(N3CCCC3)cc12` (centres undefined), the growth in assay [1] is -19.3% (active); in assay [2], 78.7%; in assay [3] it was -84.4% (active); in assay [4], -37.5% (active); in assay [5] it was -10% (active); in assay [6], -53.7% (active). In addition, the figures for the growth in assay [7] and in assay [8] were -58.2% (active) and 7.78% (active), respectively.
